Assay results: PubChem BioAssay (NCI)
This is part of a sample that, as a whole, favours compounds with a hit. Of some 83,000 tested, about 20% had one in any assay.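 Step 1: grow cells in 96-well plates. Step 2: add test compound at a single concentration. Step 3: incubate 48 h. Step 4: record percent growth.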 Active and inactive are the calls of the source. The calls were made as follows: active = growth percent below 10; inactive = the rest.

Tests used:
Experiment in all cases: NCI-60 one-dose screen, 48 h (100 = growth as untreated, 0 = no growth, -100 = all killed)
Settings in all cases: 10 µM unless noted
[1] = system: SNB-75 CNS
[2] = system: SNB-19 CNS
[3] = system: PC-3 prostate
[4] = system: SK-MEL-5 melanoma
[5] = system: UACC-62 melanoma
[6] = system: SK-MEL-28 melanoma
[7] = system: U251 CNS
[8] = system: LOX IMVI melanoma
[9] = system: SK-MEL-2 melanoma

Measured: growth

O=C(/C=C/c1ccc(O)c(O)c1)N1CCN(c2ccc(Cl)cc2)CC1
inactive: [1] 72.1% | [2] 73.9% | [3] 61.7% | [4] 54.5% | [5] 81.3% | [6] 81%

COc1cc2c(C#N)n3c(c2cc1OC)C(=O)C(c1ccccc1)Oc1ccccc1-3 (stereo not given)
inactive: [1] 52.5% | [2] 41.1% | [7] 24.4% | [4] 25.5% | [8] 22.2% | [6] 93.3% | [9] 64.8%

C=CCOc1ccc2c(c1)CC[C@@H]1[C@@H]2CC[C@@]2(C)[C@H]1CC[C@]2(C)O
inactive: [1] 93.3% | [2] 110% | [7] 74.7% | [4] 95.3% | [8] 76.2% | [6] 97.2%

CCC(O)C(C)(C)C (stereo not given)
inactive: [1] 108% | [2] 109% | [3] 108% | [4] 113% | [5] 104% | [8] 93% | [6] 121% | [9] 129%

COc1cc2c(c(OC)c1OC)CCc1cnoc1-2
inactive: [1] 71.7% | [2] 97% | [7] 98.7% | [4] 100% | [5] 98.9% | [8] 92.1% | [6] 123% | [9] 119%

COC(=O)CCC1=C(CC(=O)OC)C(C)=N/C1=C\c1[nH]c(-c2ccc[nH]2)cc1OC
active: [4] -22.7% | [5] -4.87% | [8] -48.3%
inactive: [1] 12.9% | [2] 69.3% | [7] 26.5% | [6] 56.9%

COc1cc(-c2cc(C(=O)Nc3nc4ccccc4s3)nc3cc(-c4ccccc4)nn23)cc(OC)c1OC
inactive: [1] 36.6% | [2] 98.5% | [7] 66.7% | [4] 35.5% | [5] 67.8% | [8] 27.4% | [6] 39.9% | [9] 73.7%
